From PubChem BioAssay
Sampled rows, rich in hits. Any-hit rate of the full collection: about 3.5%.
GPR151 ag: activators of human GPR151, primary screen, cell-based, PathHunter beta-arrestin, luminescence; actives 1% (n = 650,000); AID 1508602, 2020; G-protein coupled receptor 151 (Homo sapiens), Q8TDV0; PathHunter beta-arrestin GPR151 cells; activation, % at 11.2 µM; in the data active = activation above about 4.9%;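 also: 0% = median of compound wells and 100% = cells with positive control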
Target sequence (Q8TDV0 whole entry, looked up): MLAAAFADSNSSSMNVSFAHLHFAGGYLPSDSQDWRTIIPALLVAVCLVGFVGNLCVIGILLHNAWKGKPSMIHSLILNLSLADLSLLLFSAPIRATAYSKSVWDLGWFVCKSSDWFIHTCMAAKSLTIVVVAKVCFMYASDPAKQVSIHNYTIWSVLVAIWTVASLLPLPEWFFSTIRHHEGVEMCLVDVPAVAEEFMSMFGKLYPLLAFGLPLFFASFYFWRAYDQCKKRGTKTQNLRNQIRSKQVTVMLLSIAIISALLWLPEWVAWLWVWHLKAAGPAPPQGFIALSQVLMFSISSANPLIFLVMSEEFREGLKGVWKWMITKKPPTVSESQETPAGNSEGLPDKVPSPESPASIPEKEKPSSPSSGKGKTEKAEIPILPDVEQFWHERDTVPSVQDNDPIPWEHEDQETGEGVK
FBW7 act: FBW7 E3 ligase activators, primary screen, biochemical, AlphaScreen, human | F-box/WD repeat-containing protein 7 (Homo sapiens), Q969H0 | AlphaScreen FBW7–phospho-cyclin E peptide binding, activator screen | actives 0.13% (n = 650,000) | AID 1259310, 2017 | normalized activity (activation), % at 26.1 µM; in the data active = normalized activity above about 1.9%;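 also: purified mutant Fbw7 with reduced substrate affinity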
TEAD-YAP block: TEAD-YAP interaction inhibition, primary screen, TEAD-YAP interaction inhibitor project, luminescence, HEK-TIYL cells | AID 1259422, 2018 | inhibition, % at 9.12 µM | actives 1.4% (n = 640,000) | TEAD-Gal4/YAP UAS-luciferase luminescence; in the data active = inhibition above about 32%;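 also: 0% = median of test compound wells and 100% = reference inhibitor wells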
MITF primary: MITF inhibitors, primary screen, biochemical, AlphaScreen, human. Microphthalmia-associated transcription factor (Homo sapiens), O75030. AlphaScreen MITF homodimerization, bead proximity signal. inhibition, % at 2.6 µM. actives 0.91% (n = 650,000); in the data active = inhibition above about 50%;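 also: 0% = vehicle wells with protein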
MITF confirm: MITF inhibitors, retest of hits, confirmation, biochemical, AlphaScreen, triplicate; shares compounds with MITF primary; inhibition, % at 2.6 µM; AlphaScreen MITF homodimerization, biotin/His-MITF beads; actives 16% (n = 4,700);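 active = inhibition above a cutoff derived from the DMSO control wells, cut at about 28% in these data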;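 also: 0% = MITF dimer wells with DMSO only; inhibitors lower the bead chemiluminescence by keeping MITF from dimerizing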
AS interf ctr: AlphaScreen optical interference compounds, counter-screen for MITF inhibitor project, biochemical, triplicate; shares compounds with MITF primary; LysRS AlphaScreen counterscreen, signal interference; inhibition, % at 2.6 µM; actives 7.6% (n = 4,700);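 active = inhibition above a cutoff derived from the DMSO control wells, cut at about 30% in these data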
The depositor's hits bear a star; . = no result given; ! = not active in a repeat.

SMILES	GPR151 ag	FBW7 act	TEAD-YAP block	MITF primary	MITF confirm	AS interf ctr
COCCSc1nnc(-c2ccncc2)n1C	1	0	6	59*	5	15
CN(C)CCOc1ccccc1-c1ccccc1	1	0	3	61*	-1	14
COC(=O)C1=C(C)Nc2nnnn2C1c1cccc(O)c1 (stereo unspecified)	1	0	0	-12	.	.
CCN(CCN(C)C)Cc1cccc(Cl)c1Cl	-1	0	4	75*	-4	0
Cc1cc(NC(=O)C2CCCCC2C(=O)O)ccc1NC(=O)Cc1ccccc1 (stereo unspecified)	1	0	1	-6	.	.
O=C(c1cccc(Cl)c1)N1CCN(Cc2ccccc2F)CC1	2	0	6	59*	7	7
CC1CCN(C(=O)c2cc3n(n2)C(C(F)(F)F)CC(c2ccccc2)N3)CC1 (stereo unspecified)	1	1	12	24	.	.
COc1cc(OC)c(OC)cc1CN1CCN(Cc2ccccc2C)CC1	1	0	1	74*	-13	3
COc1ccc(CN2CCN(S(=O)(=O)c3ccc(F)cc3)CC2)cc1OC	-2	1	5	53*	-1	10
CCOc1ccc(NC(=O)c2cc3nc(-c4ccc(OC)c(OC)c4)cc(C(F)(F)F)n3n2)cc1	1	0	-3	-4	.	.
COc1cc(/C=N/NC(=O)CNC(=O)c2cccc(F)c2)cc([N+](=O)[O-])c1O	-1	0	-4	14	.	.
CC1=C(C(=O)Nc2ccc(F)cc2)C(c2ccsc2)C2=C(CC(C)(C)CC2=O)N1 (stereo unspecified)	1	0	-7	-15	.	.
CCc1ccc2nc(SCC(=O)Nc3nc(C)c(C)s3)c(C#N)cc2c1	-1	-1	-2	84*	22	56*
O=C(NNC(=S)NCc1ccc(Cl)cc1)c1ccccn1	4	-1	1	112*	102*	100*
O=C(CNCc1ccccc1Cl)Nc1ccccc1N1CCCCC1	-1	0	-8	62*	4	9
CSc1cccc(NC(=O)C2C3C=CC4(O3)C2C(=O)N(CCC2=CCCCC2)C4C(=O)NC2CCCCC2)c1 (stereo unspecified)	1	0	4	-33	.	.
c1csc(C2=NNC(c3ccncc3)=Nc3ccccc32)c1	1	0	9	71*	10	16
O=C(COc1ccccc1[N+](=O)[O-])Nc1ccc(Cl)c(NC(=O)c2ccco2)c1	-1	1	-9	3	.	.
Clc1ccccc1CN1CCN(CC2CC=CCC2)CC1 (stereo unspecified)	-1	0	0	60*	6	-5
Cc1ccc(S(=O)(=O)CCC(=O)N2CC(=O)N(CCc3ccccc3)C(=O)C2)cc1	1	0	4	3	.	.
CC12COC3(C(=O)Nc4ccccc4)CC1CCC32C (stereo unspecified)	-1	0	0	8	.	.
Cc1ccc(C(=O)Nc2ccc(F)cc2)cc1S(=O)(=O)N1CCCCCC1	0	0	-17	-1	.	.
COc1ccc(-c2nc(NCCCN3CCCC3=O)c3ncn(-c4ccccc4)c3n2)cc1	3	0	20	10	.	.
COc1cccc(NC(=O)CN(C)CC(=O)Nc2ccc(C)c(F)c2)c1	1	0	3	91*	10	20
COCc1nc2ccccc2n1CCc1noc(-c2ccccc2OC)n1	-1	0	2	95*	4	-7
SMILES	GPR151 ag	FBW7 act	TEAD-YAP block	MITF primary	MITF confirm	AS interf ctr
O=C(c1cccnc1)N1CCN(Cc2ccccc2F)CC1	-1	0	-1	56*	0	-4
COc1cccc(C(=O)N2CCN(Cc3ccccc3F)CC2)c1	-1	1	3	58*	13	9
O=C(O)c1cccc(NC(=S)N/N=C/c2cccc(O)c2)c1	1	0	15	8	.	.
Cc1ccc(-c2noc(C3CCCN(S(=O)(=O)c4ccc5ccccc5c4)C3)n2)o1 (stereo unspecified)	1	0	-2	-3	.	.
OC(CN1CCN(Cc2ccccc2)CC1)CN1c2ccccc2Sc2ccccc21 (stereo unspecified)	3	-1	5	56*	6	0
COc1ccccc1N1CCN(C2CCN(Cc3ccc([N+](=O)[O-])cc3)CC2)CC1	-1	0	14	57*	-7	-5
CC1=C(C(=O)Nc2c(F)cccc2F)C(c2ccc(N(C)C)cc2)C2=C(CC(C)(C)CC2=O)N1 (stereo unspecified)	2	0	11	2	.	.
COc1cccc(CN2CCC(N3CC(C)OC(C)C3)CC2)c1OC (stereo unspecified)	1	0	-5	87*	-22	-3
CCn1cc(C(=O)N2CCC3(CC2)Nc2cc(OC)ccc2-n2cccc23)c(C)n1	0	0	-5	1	.	.
O=C1N=c2ccc([N+](=O)[O-])cc2=C1c1sc(NS(=O)(=O)c2ccccc2)nc1O	0	0	8	64*!	11	23
Clc1ccc(CN2CCN(C3CCCCCC3)CC2)cc1	0	1	-3	74*	-5	3
COc1ccccc1C(NC(C)=O)c1cc(Cl)c2cccnc2c1O (stereo unspecified)	0	0	3	3	.	.
c1ccc(CN2CCN(Cc3ccncc3)CC2)cc1	0	0	6	80*	-8	0
Cc1cc(Cl)c(OCCN2CCOCC2)c(Cl)c1	-1	0	-7	61*	-1	2
COc1ccc(C)cc1S(=O)(=O)N(C)CC(=O)Nc1ccccc1F	3	0	-1	-2	.	.
O=C(CNCc1ccco1)Nc1cc(C(F)(F)F)ccc1Cl	2	0	1	-3	.	.
CC1CCCC(N2CCN(Cc3ccc(Cl)cc3)CC2)C1 (stereo unspecified)	0	0	10	73*	-8	-2
O=C(CN1C(=O)c2cccc([N+](=O)[O-])c2C1=O)OCc1ccc(C(=O)c2ccccc2)cc1	4	1	-4	4	.	.
Cc1cc(Cl)n(-c2ccc([N+](=O)[O-])cc2)n1	-1	0	7	4	.	.
Cc1cc(Cl)c(OCCOCCN2CCNCC2)c(Cl)c1	3	0	3	90*	18	11
Cc1nc(NCCCn2ccnc2)cc(-c2cccc(C(F)(F)F)c2)n1	-1	-1	-44	61*	-4	18
Cc1c(Cl)cccc1NC(=O)c1ccccc1C(=O)O	1	0	8	13	.	.
Cn1c(SCC#N)nnc1-c1cnccn1	0	0	-1	69*	10	18
COc1ccc(OC)c(CN2CCN(Cc3cccc(Cl)c3)CC2)c1	-1	0	-2	73*	7	9
